KDM5B inh: blocks human KDM5B histone demethylase activity; KDM5B demethylase, FDH-coupled NADH fluorescence (FDH is formaldehyde dehydrogenase); 220,000 tested, 2.6% active; Q9UGL1; AID 1347165; Potency, µM (series often up to 57.7 µM), hits mostly inhibitors; also: potency is read from the fitted curve at half-maximal effect; 0% is about no effect; nearly all actives have a fitted effect of over 70% in size
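Measured: NADH fluorescence change, 30 min, RT. System: KDM5BΔAP 200 nM final, H3K4me3 peptide, α-KG, Fe(II), ascorbate, NAD⁺ plus FDH, pH 7.5 HEPES. Compounds: titrated, 10 min pre-incubation with enzyme.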
SNCA viab count: counter-screen for SNCA expression inhibitors: cell viability. HEK-293-SNCA-luc viability, GF-AFC fluorescence, 24 h. Potency, µM (series often up to 57.1 µM), for inactives: at the top dose activity change, negative = cytotoxicity, most hits filed as cytotoxic. 150,000 tested, 0.12% active;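 also: potency is read from the fitted curve at half-maximal effect; 0% = DMSO-treated cells and -100% = medium-only wells without cells; nearly all actives have a fitted effect of over 30% in size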
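HEK-293-SNCA-luc cells (1500/well) plated 24 h, then exposed 24 h to a dilution series; GF-AFC added 30 min at 37C, fluorescence 405/540 nm; normalised to medium-only and DMSO wells, Hill fit.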
SNCA expr inhib: reduces expression of the alpha-synuclein gene | HEK-293 SNCA-luciferase knock-in, luminescence, 24 h | Potency, µM (highest dose often 57.2 µM), inactives show at the top dose activity change, negative = inhibition, hits mostly inhibitors | 140,000 tested, 0.17% active | AID 1671194;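 also: potency is read from the fitted curve at half-maximal effect; plate controls were DMSO cells for no effect and cell-free wells for full effect; nearly all actives have a fitted effect of over 45% in size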
IP6K1 inhibitor: blocks human inositol hexakisphosphate kinase 1; IP6K1 kinase, ADP-Glo luminescence, 2 h; active compounds read low; activity change, % (series mostly up to about 58 µM); 140,000 tested, 0.81% active; Q92551; in the data active = activity change below about -25%; also: % is scaled to controls: 0 for no effect and ±100 for the full control effect
Target sequence (Q92551 whole entry, looked up): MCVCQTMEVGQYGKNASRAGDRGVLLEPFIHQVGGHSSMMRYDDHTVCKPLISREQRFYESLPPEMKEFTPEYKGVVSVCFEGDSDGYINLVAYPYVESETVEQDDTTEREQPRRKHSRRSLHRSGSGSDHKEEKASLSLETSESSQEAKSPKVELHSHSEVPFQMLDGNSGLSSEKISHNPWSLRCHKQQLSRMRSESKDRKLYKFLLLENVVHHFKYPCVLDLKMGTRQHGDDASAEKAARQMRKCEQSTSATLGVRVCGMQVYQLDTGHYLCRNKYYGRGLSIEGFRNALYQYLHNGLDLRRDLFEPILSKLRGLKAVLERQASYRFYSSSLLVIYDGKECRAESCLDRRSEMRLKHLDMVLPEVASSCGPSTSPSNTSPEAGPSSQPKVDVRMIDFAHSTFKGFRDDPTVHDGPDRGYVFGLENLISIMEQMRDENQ
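ADP-Glo luminescence measures ADP made by human IP6K1 during a 2 h RT reaction with ATP/IP6 (mix at 1.3 mM/130 uM); top library doses 57.5 and 19.1 uM final.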
* marks the source's active call; other numbers are inactive results; i = inactive; ? = inconclusive; · = not tested or not shown; [ ] = another dose, or the depositor's remark. Compounds with a hit are over-represented: about 2.8% of the library has one in this group of screens. Unless noted, calls follow the shape of the dose curve; as a rule, active = well fitted curve in the direction sought with a large enough effect; inconclusive = small, poorly fitted or top-dose-only effect, or another doubt; inactive = no such curve, though single readings can be large; an effect the other way counts as inactive or inconclusive.

SMILES	KDM5B inh	SNCA viab count	SNCA expr inhib	IP6K1 inhibitor
CCCCCCNC(=O)Cc1csc2nc(C)c(-c3cc(C)n(-c4cccc(C)c4)n3)c(=O)n12	?	-15.5%	-6.9%	0.1
COCc1ccc2c(c1)c(OC(C)(C)C(=O)NCCN1CCOCC1)nn2Cc1cccnc1	i	1.0%	7.3%	-5.4
CC(C)c1noc(-c2ccn3c(CNC(=O)c4ccc(F)cc4Cl)nnc3c2)n1	28.2µM*	6.5%	10.2%	4.6
CCN1CCC2(CCC1=O)CN(Cc1noc(CC(C)C)n1)CCN2C (stereo unspecified)	i	6.7%	-14.2%	-4.6
Cn1ccc(NC(=O)c2ccc3c(c2)C2(CCN(CC4CC4)C2)CN3Cc2ccccc2)n1 (stereo unspecified)	?	-2.0%	-7.4%	13.5
O=C(Nc1cccc(F)c1)N1CCN(Cc2ccc(Cl)s2)CC1	i	·	·	·
O=C(Cc1ccccc1)N1CCC(Oc2cnc3c(ccn3-c3cncnc3)c2)CC1	i	?	?	-0.9
CCCN1CCN(C(=O)c2cc(NC(=O)C3CCC3)cc3nc(C)ccc23)CC1	22.4µM*	7.4%	-1.0%	-1.5
COCCNC(=O)C1(C)CCCc2cnc(Nc3ccccc3)nc21 (stereo unspecified)	i	-15.3%[87.6 µM]	-1.8%[87.6 µM]	16.5
CC(C)NC(=O)c1cc(-c2ccc(Cl)cc2Cl)nc2c1cnn2C	89.1µM*	0.4%	-11.2%	-4.0
Cc1ccc2c(C(=O)N3CCOCC3)cc(NC(=O)C3CCC3)cc2n1	22.4µM*	-4.6%	1.2%	0.4
COCCN1CCCCC(CC(=O)Nc2cccc(OC)c2)C1=O (stereo unspecified)	i	-3.4%	12.3%	-0.8
COCCn1cnc2ccc(N3CCCC3)nc2c1=O	31.6µM*	5.2%[87.6 µM]	-20.2%[87.6 µM]	6.6
Cc1cc(C)c2c(CC(=O)Nc3ccc(S(=O)(=O)N4CCCCC4)cc3)coc2c1	i	-10.6%	22.4µM*	-5.7
COC(=O)[C@@H]1Cc2c([nH]c3ccccc23)[C@H]2C[C@@H](NC(C)C)C[C@@H](c3ccc(C)cc3)N21	28.2µM*	-26.0%[87.6 µM]	-25.3%[87.6 µM]	-0.4
OCC1(CN2CCCC2)CCN(Cc2cccc3cc[nH]c23)CC1	i	-1.4%	1.2%	12.8
Cc1ccnc(NC(=O)c2ccc[n+]([O-])c2)c1	i	·	·	·
COCCN1CCC2(CCC1=O)CN(c1ccc(C#N)cn1)CCN2C (stereo unspecified)	28.2µM*	?	?	14.6
COc1ccc(CC(=O)NCC(=O)N2CCN(c3ccccn3)CC2)cc1	31.6µM*	18.6%	9.7%	5.6
CNC(=O)C1(C)CN(Cc2ccccc2)Cc2ccc(N3CCOCC3)nc21 (stereo unspecified)	35.5µM*	-5.8%[87.6 µM]	-0.7%[87.6 µM]	1.5
Cc1nc(-c2ccc(F)cc2)n(Cc2nc(-c3ccc(OC(C)C)cc3)oc2C)c(=O)c1CCO	15.8µM*	4.9%	18.6%	-1.9
Cc1noc(C)c1Cn1cc2c3c(cccc31)[C@H](CC(C)C)N[C@H](C(=O)NC1CCC1)C2	?	-27.5%[87.6 µM]	-14.3%[87.6 µM]	16.5
C#CCNC(=O)c1nc(-c2ccc([S+](C)(=O)[O-])cc2)c2ccccn12	i	4.5%	6.9%	-19.7
Cn1cc(NC(=O)C2CC(=O)N(c3n[nH]c4cccc(F)c34)C2)cn1 (stereo unspecified)	i	5.1%	-30.9%	7.0
COc1cccc(OC(=O)c2ccc(Cl)cc2Cl)c1	i	·	·	·
SMILES	KDM5B inh	SNCA viab count	SNCA expr inhib	IP6K1 inhibitor
O=C([C@@H]1C[C@H](F)CN1C(=O)Nc1cccc(C(F)(F)F)c1)N1CCc2ccccc2C1	i	-26.0%	?	-5.1
COc1cccc(C(=O)N(Cc2cccc(F)c2)C2CCS(=O)(=O)C2)c1 (stereo unspecified)	i	-17.9%	-6.1%	12.4
CCc1noc(-c2cccn3c(CNC(=O)C4CCC4)nnc23)n1	25.1µM*	3.4%	0.9%	-2.3
COc1ccc(-c2cc(-c3ccc4cn[nH]c4c3)cn3cncc23)cc1	?	-9.9%[87.6 µM]	-25.1%[87.6 µM]	-0.5
FC(F)(F)c1ccc(N2C3CCC2CN(Cc2cccs2)C3)cc1	?	-2.6%	-13.8%	-3.3
Cc1nn2c(c1-c1ccccc1-c1ccccc1)N(Cc1cccc(O)c1)CCC2	28.2µM*	?	?	-2.6
COCCn1cnc2ccc(-c3cccnc3OC)nc2c1=O	39.8µM*	-8.0%[87.6 µM]	33.6%[87.6 µM]	11.3
CN(Cc1ccccc1)C1(C(=O)NC2CCS(=O)(=O)C2)Cc2ccccc2C1 (stereo unspecified)	i	5.6%	25.1%	1.5
O=C(Cc1cccc(F)c1)NCc1nnc2ccc(-c3ccc(Cl)cc3)nn12	25.1µM*	11.5%	2.0%	-5.5
CCCc1noc(-c2ccn3c(CNC(=O)c4ccccc4OCC)nnc3c2)n1	10µM*	1.5%	-0.1%	45.1
CC(C)NC(=O)c1cc(-c2ccc(C(F)(F)F)cc2)nc2c1cnn2C	·	·	·	-12.5
COc1ccc(C(=O)N[C@@H]2CN(c3ncccn3)C[C@H]2CN(C)C)c(OC)n1	25.1µM*	-7.0%	0.9%	16.3
O=c1[nH]c(-c2ccc(F)cc2)nc2c1CCN(S(=O)(=O)c1cccs1)C2	31.6µM*	0.3%	5.8%	21.0
COc1ccc(NC(=O)c2cc3n(n2)CC(c2ccc4c(c2)OCO4)OC3)c(OC)c1 (stereo unspecified)	35.5µM*	-10.8%	-22.7%	-4.1
Cc1cccc(C)c1-c1nc(C(=O)NCCc2ccc(Cl)cc2)n2ccccc12	14.1µM*	12.5%	?	9.9
COCCNC(=O)c1ccc2c(c1)C1(CCN(CC3CC3)C1)CN2Cc1ccccc1 (stereo unspecified)	35.5µM*	-2.7%[87.6 µM]	-5.9%[87.6 µM]	12.3
CCc1ccccc1-n1nc(-c2c(C)nc3scc(CC(=O)NCc4ccco4)n3c2=O)cc1C	28.2µM*	0.8%	-14.5%	6.4
Cn1ccc(C2CCCCN2Cc2cc(=O)c3cc(C(N)=O)ccc3[nH]2)n1 (stereo unspecified)	?	3.4%	-12.2%	3.4
CCCNc1c(NC(=O)Nc2ccc(F)cc2)c(=O)oc2ccccc12	i	·	·	·
C#CCN(C)C(=O)[C@@H](C)C1CC[C@@]2(C)Cc3sc(NCCCC)nc3[C@@H](C)[C@@H]2[C@H]1O (stereo partly specified)	?	-4.5%[87.6 µM]	32.8%[87.6 µM]	-8.6
COCCN1C(=O)[C@@H]2C[C@@H](CN2Cc2ccc3ccccc3n2)Oc2ccccc21	31.6µM*	-11.9%[87.6 µM]	46.3%[87.6 µM]	-2.5
CNC(=O)C1CCCN(c2nccc(Nc3ccccc3F)n2)C1 (stereo unspecified)	·	-18.3%[12.5 µM]	?	10.1
CN(C)C[C@@H]1CN(c2ccncn2)C[C@H]1NC(=O)c1ccc2ccccc2n1	i	-5.2%	4.8%	7.2
COCCNc1nccc(C2(c3ccccc3Cl)CCNCC2)n1	22.4µM*	-23.5%	11.3%	5.0
N#Cc1cccc(-c2ccc3ncnc(NCc4cccnc4)c3c2)c1	·	4.3%	3.9%	·

Bioassay records deposited in PubChem BioAssay by National Center for Advancing Translational Sciences (NCATS).
